From PubChem
Shown are actives, neighbours in structure and some others; about 2.4% of the full set was active somewhere.
D2 ag-1: Beta-Arrestin HTS for Positive Allosteric Modulators of the Human D2 Dopamine Receptor: Agonists; AID 624465, 2012; activation, % (concentration not given with the values); D(2) dopamine receptor (Homo sapiens), P14416; DiscoveRx PathHunter D2 beta-arrestin, luminescence, 90 min; 100% = 57 uM dopamine signal; actives 0.084% (n = 360,000); in the data active = activation above about 40%
Target sequence (P14416 whole entry, looked up): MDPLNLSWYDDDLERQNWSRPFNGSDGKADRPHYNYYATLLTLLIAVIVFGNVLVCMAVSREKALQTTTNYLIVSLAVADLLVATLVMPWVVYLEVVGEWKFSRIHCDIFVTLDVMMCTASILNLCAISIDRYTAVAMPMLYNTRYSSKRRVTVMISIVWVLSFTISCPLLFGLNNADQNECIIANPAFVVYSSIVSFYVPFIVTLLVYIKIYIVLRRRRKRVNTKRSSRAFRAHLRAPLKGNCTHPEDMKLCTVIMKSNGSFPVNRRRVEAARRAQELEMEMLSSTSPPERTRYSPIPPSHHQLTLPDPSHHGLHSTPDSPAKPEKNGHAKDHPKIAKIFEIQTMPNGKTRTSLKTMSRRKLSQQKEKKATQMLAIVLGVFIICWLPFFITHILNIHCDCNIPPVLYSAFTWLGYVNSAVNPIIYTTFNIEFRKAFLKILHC
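DiscoveRx PathHunter D2 beta-arrestin cells (2,100/well) attached overnight, then compound-stimulated 90 min at 37 C in HBSS/10 mM HEPES/0.1% Tween-20 buffer; beta-galactosidase complementation read by luminescence after 1 h at ambient temperature. Dopamine 57 uM final (EC100) as control.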
D2 PAM-1: Beta-Arrestin HTS for Positive Allosteric Modulators of the Human D2 Dopamine Receptor: Potentiators | actives 0.23% (n = 360,000) | DiscoveRx D2 beta-arrestin cells, luminescence, 90 min; 100% = 57 uM dopamine signal | AID 624464, 2012 | potentiation, % (test concentration not listed); in the data active = potentiation above about 50%
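PathHunter D2 cells, attached overnight at 37 deg C, received compound in DMSO plus dopamine at EC20 (50 nM final) for 90 min at 37 deg C. Beta-arrestin recruitment was read as luminescence after 1 h with detection reagent at ambient temperature.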
D2 antag: HTS Assay for Allosteric Antagonists of the Human D2 Dopamine Receptor: Primary Screen for Antagonists. D(2) dopamine receptor (Homo sapiens), P14416. HEK293 TREx D2 cells, calcium flux, dopamine EC80. inhibition, % at 10 µM. actives 2% (n = 340,000). AID 485344, 2010; in the data active = inhibition above about 30%; inactive = below that, where a call was filed
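Cells plated overnight at 30 C with tetracycline; no-wash calcium dye, 30–90 min RT; 10 s baseline; compound pinned; 180 s read; EC80 dopamine added; another 180 s read.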
D2 ag-2: HTS Assay for Allosteric Agonists of the Human D2 Dopamine Receptor: Primary Screen for Agonists; activation, % at 2 µM; HEK293 T-REx D2 cells, calcium flux agonist mode; AID 485358, 2010; actives 0.53% (n = 340,000);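 active = activation over 3 SD above normal in the single-dose calcium agonist read, cut at about 30% in these data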
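Agonism scored from kinetic calcium signal (1 read/sec, 180 s) following compound pin transfer, after a 10 s baseline. Cells: HEK293 Trex line expressing inducible D2 receptor coupled to calcium, dye-loaded after overnight culture at 30 C.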
D2 PAM-2: HTS Assay for Positive Allosteric Modulators of the Human D2 Dopamine Receptor: Primary Screen for Potentiators; HEK293 T-REx D2, calcium flux, EC20 dopamine potentiation; actives 0.34% (n = 340,000); potentiation, % at 10 µM; D(2) dopamine receptor (Homo sapiens), P14416; AID 485347, 2010;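 active = potentiation over 3 SD above the plate norm, cut at about 30% in these data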
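Potentiation of an EC20 dopamine calcium response measured kinetically over 180 s, after a preceding 180 s compound-only read flagging agonists. Cells: inducible Hek293 Trex D2 line, 4000/well, cultured overnight at 30 C before dye loading.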
Numbers stand for hits.

How did Cc1onc(-c2ccccc2)c1C(=O)N(CC(C)C)c1c(N)n(CC(C)C)c(=O)[nH]c1=O do in these assays?
D2 ag-1: inactive; D2 PAM-1: inactive; D2 PAM-2: 30

How did CCN(CC)c1ccc(NS(=O)(=O)c2ccc(-c3coc(C)n3)cc2)c(C)c1 do in these assays?
D2 ag-2: inactive; D2 PAM-2: inactive

Results for Cc1ccc(NC(=O)C2CCC(N3C(=O)C4CCCCC4C3=O)CC2)cc1 (stereo not drawn) ?
D2 ag-1: inactive; D2 PAM-1: inactive; D2 antag: 43; D2 ag-2: inactive; D2 PAM-2: inactive

How did OCCN1CCN(C(=S)c2ccc(Br)cc2)CC1 do in these assays?
D2 ag-1: inactive; D2 PAM-1: inactive; D2 antag: 54.7; D2 ag-2: inactive; D2 PAM-2: inactive

Results for Cc1ccc(C)c(S(=O)(=O)c2cnc(SCC(=O)Nc3ccc(F)cc3F)[nH]c2=O)c1 ?
D2 ag-2: inactive; D2 PAM-2: inactive

How did CCCNC(=S)NC1CC2CCCC(C1)N2Cc1ccc(F)cc1 (stereo not drawn) do in these assays?
D2 ag-1: inactive; D2 PAM-1: inactive; D2 antag: 81; D2 ag-2: inactive; D2 PAM-2: inactive

Results for CC(NC(=O)c1cccs1)C(c1cccs1)N1CCN(Cc2ccccc2)CC1 (stereo not drawn) ?
D2 ag-1: inactive; D2 PAM-1: inactive; D2 antag: inactive; D2 ag-2: inactive; D2 PAM-2: inactive

How did CN(Cc1nc(-c2ccccn2)no1)S(=O)(=O)c1ccccc1 do in these assays?
D2 ag-1: inactive; D2 PAM-1: inactive; D2 antag: 37; D2 ag-2: inactive

What do the screens show for `CC(C)CCOP(=O)(c1ccc(N(C)C)cc1)C(O)c1ccc(Cl)cc1Cl` (stereo not drawn)?
D2 ag-1: 40; D2 PAM-1: inactive; D2 antag: inactive; D2 ag-2: inactive; D2 PAM-2: inactive

What do the screens show for `CCOC(=O)c1ccc(CN(Cc2ccc(F)cc2)S(=O)(=O)c2ccc(F)c(C(=O)Nc3ccc(Cl)cc3F)c2)cc1`?
D2 ag-2: inactive; D2 PAM-2: inactive

What do the screens show for `Cn1c(=O)[nH]c(=O)c2c1nc(CN1CCN(c3ccccc3F)CC1)n2CCCc1ccccc1`?
D2 ag-1: inactive; D2 PAM-1: inactive; D2 antag: inactive; D2 ag-2: inactive; D2 PAM-2: 32

How did Cc1nn(-c2ccccc2)c(Cl)c1C(=O)NCc1cccs1 do in these assays?
D2 ag-1: inactive; D2 PAM-1: inactive; D2 antag: 44; D2 ag-2: inactive; D2 PAM-2: inactive

What do the screens show for `Cc1ccc(-n2ncc(C(=O)N3CCN(c4cccc(C)c4C)CC3)c2C2CCNCC2)c(C)c1`?
D2 ag-2: inactive; D2 PAM-2: inactive

Results for COc1ccc(-c2nn(-c3ccccc3F)cc2CNCCn2nc(C)cc2C)cc1 ?
D2 ag-1: inactive; D2 PAM-1: inactive; D2 antag: 37.3; D2 ag-2: inactive; D2 PAM-2: inactive

How did C/C(=N\NC(=O)c1ccc(C)cc1C)c1ccc(-n2ccnc2)cc1 do in these assays?
D2 ag-1: inactive; D2 PAM-1: inactive; D2 antag: inactive; D2 ag-2: inactive; D2 PAM-2: inactive

What do the screens show for `Cc1cccc(Nc2nc(N)c([N+](=O)[O-])c(N3CCN(C)CC3)n2)c1`?
D2 ag-1: inactive; D2 PAM-1: inactive; D2 antag: 55; D2 ag-2: inactive; D2 PAM-2: inactive

Results for CCCCOc1ccc(CNC(=O)c2cnc3sc(N4CCCC4)nn3c2=O)cc1 ?
D2 ag-2: inactive; D2 PAM-2: inactive

Results for COc1cccc(NC(=O)CN(c2cccc(OC)c2)S(C)(=O)=O)c1 ?
D2 ag-1: inactive; D2 PAM-1: inactive; D2 antag: 38; D2 ag-2: inactive; D2 PAM-2: inactive

What do the screens show for `OCCN(Cc1ccccc1)Cc1ccccc1O`?
D2 ag-1: inactive; D2 PAM-1: inactive; D2 antag: inactive; D2 ag-2: inactive; D2 PAM-2: inactive

How did Cc1cccc(C(=O)N(Cc2ccco2)Cc2ccccc2F)c1 do in these assays?
D2 ag-2: inactive; D2 PAM-2: inactive

How did CC(=O)C1=C(c2ccc(C)cc2)N(C(C)=O)n2c(nnc2-c2ccccc2)S1 do in these assays?
D2 ag-2: inactive; D2 PAM-2: inactive

Results for Cc1ccc(CNc2ccc(N3CCOCC3)cc2)s1 ?
D2 ag-1: inactive; D2 PAM-1: inactive; D2 antag: inactive; D2 ag-2: inactive; D2 PAM-2: inactive

How did CC(C)c1ccc(NC(=O)CSC2=Nc3ccccc3C3=NC(CC(=O)NCCc4ccccc4)C(=O)N23)cc1 (stereo not drawn) do in these assays?
D2 ag-2: inactive; D2 PAM-2: inactive

Results for COc1ccc(C(=O)NC2CC3CCCC(C2)N3Cc2ccccc2)cc1OC (stereo not drawn) ?
D2 ag-1: inactive; D2 PAM-1: inactive; D2 antag: 82; D2 ag-2: inactive; D2 PAM-2: inactive

Results for CN(CC(=O)Nc1cccc(F)c1)C(=O)c1ccc2c(c1)S(=O)(=O)N=C1CCCCCN12 ?
D2 ag-1: inactive; D2 PAM-1: inactive; D2 antag: inactive; D2 ag-2: inactive; D2 PAM-2: 32

Results for O=S(=O)(Cc1ccccc1)Nn1cnnc1 ?
D2 ag-1: inactive; D2 PAM-1: inactive; D2 antag: 31; D2 ag-2: inactive; D2 PAM-2: inactive

How did CCOC(=O)C1CCCN(S(=O)(=O)c2ccc(S(N)(=O)=O)cc2)C1 (stereo not drawn) do in these assays?
D2 ag-1: inactive; D2 PAM-1: inactive; D2 antag: inactive; D2 ag-2: inactive; D2 PAM-2: 51

How did Cc1cccc(NC(=O)c2oc3ccc(S(=O)(=O)N4CCCCC4)cc3c2C)c1C do in these assays?
D2 ag-2: inactive; D2 PAM-2: inactive

Results for Cc1ccc(CN2CCN(Cc3cccc4c3OCO4)CC2CCO)cc1 (stereo not drawn) ?
D2 ag-1: inactive; D2 PAM-1: inactive; D2 antag: 88; D2 ag-2: inactive; D2 PAM-2: inactive

How did CC(=O)Nc1ccc(S(=O)(=O)NCCc2csc3nc(-c4cccc(C)c4)nn23)cc1 do in these assays?
D2 ag-2: inactive; D2 PAM-2: inactive

What do the screens show for `Cc1cccc(NC(=O)Cn2nnc(C(=O)NCc3ccco3)c2N)c1`?
D2 ag-1: inactive; D2 PAM-1: inactive; D2 antag: 34.4; D2 ag-2: inactive; D2 PAM-2: inactive

What do the screens show for `CCOc1ccccc1C(=O)Nc1ccc(-n2nncc2-c2ccccc2)cc1`?
D2 ag-2: inactive; D2 PAM-2: inactive
